Results: PubChem BioAssay AID588783 (NMMLSC, 2011)
Measured potencies and affinities stand elsewhere.

What follows are compounds tested on beta-arrestin 1 peptide binding to AP-2 beta2-adaptin appendage (human) (assay: beta-arrestin/AP2 interaction blockers, potency – biochemical, cherry pick 1, beta2-adaptin appendage, flow cytometry, dose response (AID 588783)). Settings: Bead flow cytometry, FITC-arrestin peptide binding GST-AP2; at 9.12 µM; active compounds read high;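 active = inhibition of specific binding of 40% or more; inactive = inhibition of specific binding below 40%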.

Inhibition of specific binding, inactive:
CN1c2ccccc2N(C)C1(C)c1ccccc1 3%
COC(=O)c1ccccc1N/C=C1\CCc2c(c(C)nn2-c2ccccn2)C1=O 7%
O=C(NCC1COc2ccccc2O1)c1ccc(NC(=O)C(c2ccccc2)c2ccccc2)cc1 (stereo unspecified) 7%
Cc1nn(-c2ccccn2)c2c1C(c1ccsc1)C1=C(CCCC1=O)N2 (stereo unspecified) 12%
COc1cc(C2Nc3cccc4cccc(c34)N2)cc(OC)c1O 12%
Nc1c(C(=O)NC2CC2)sc2nc3c(c(-c4ccco4)c12)CC/C3=C/c1ccco1 22%
